# According to article PMC7862700, “An all-to-all approach to the identification of sequence-specific readers for epigenetic DNA modifications on cytosine”:
# Assays:
# Assay in all cases: DAPPL (digital affinity profiling via proximity ligation, sequencing); 10 mM Tris-HCl pH 7.5, 50 mM NaCl, 1 mM DTT, 4% glycerol, room temperature, 30 min; GST-TFs on glutathione beads, 16-mer random dsDNA library, 0.1% formaldehyde crosslink after washing; high values mean tight binding
# [1] = target: T1, FLI1 (Homo sapiens, UniProt Q01543 1-452); conditions: protein: recombinant; tags: N-terminal GST; dsDNA, one strand shown
# T1 sequence: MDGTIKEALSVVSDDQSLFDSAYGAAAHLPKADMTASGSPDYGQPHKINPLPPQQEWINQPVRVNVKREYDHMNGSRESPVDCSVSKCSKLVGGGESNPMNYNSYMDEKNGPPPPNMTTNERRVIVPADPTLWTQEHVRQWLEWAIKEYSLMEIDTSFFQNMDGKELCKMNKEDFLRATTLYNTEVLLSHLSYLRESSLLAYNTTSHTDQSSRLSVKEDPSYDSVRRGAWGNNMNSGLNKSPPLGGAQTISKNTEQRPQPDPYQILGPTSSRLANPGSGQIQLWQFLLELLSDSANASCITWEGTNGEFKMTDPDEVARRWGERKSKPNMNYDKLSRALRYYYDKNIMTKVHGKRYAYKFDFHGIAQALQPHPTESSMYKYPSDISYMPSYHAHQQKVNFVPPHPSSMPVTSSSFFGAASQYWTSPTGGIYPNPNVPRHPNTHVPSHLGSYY
# In short: (§1)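 Pools of DNA-barcoded human transcription factors, expressed in yeast as GST fusions on glutathione beads and combined with a tag-only sample, were incubated with 200 nmole of a 16-mer random double-stranded DNA library. Incubation took 30 min at room temperature in Tris/NaCl/DTT/glycerol buffer and was followed by washing, 0.1% formaldehyde crosslinking, proximity ligation (BsaI/T4 ligase, 1 h, 37 °C), PCR amplification and sequencing on an Illumina NextSeq500. Binding signal is the ratio of a hexamer's read frequency for a factor to its frequency for the tag-only sample.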
# [2] = target: T2, ELK1 (Homo sapiens, UniProt P19419 1-428); conditions: protein: recombinant; tags: N-terminal GST; dsDNA, one strand shown
# T2 sequence: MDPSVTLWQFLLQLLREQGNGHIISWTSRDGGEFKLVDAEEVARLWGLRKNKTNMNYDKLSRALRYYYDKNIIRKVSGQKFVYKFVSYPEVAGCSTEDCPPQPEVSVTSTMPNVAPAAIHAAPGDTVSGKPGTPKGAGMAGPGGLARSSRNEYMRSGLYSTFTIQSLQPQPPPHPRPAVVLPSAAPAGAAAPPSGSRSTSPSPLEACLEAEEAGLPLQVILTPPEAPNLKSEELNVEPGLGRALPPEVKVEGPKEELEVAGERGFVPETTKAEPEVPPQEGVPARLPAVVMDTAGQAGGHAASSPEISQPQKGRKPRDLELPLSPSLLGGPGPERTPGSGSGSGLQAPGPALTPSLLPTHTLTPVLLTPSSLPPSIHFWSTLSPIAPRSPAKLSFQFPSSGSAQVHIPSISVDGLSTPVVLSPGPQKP
# In short: as §1
# [3] = target: T3, GABPA (Homo sapiens, UniProt Q06546 1-454); conditions: protein: recombinant; tags: N-terminal GST; dsDNA, one strand shown
# T3 sequence: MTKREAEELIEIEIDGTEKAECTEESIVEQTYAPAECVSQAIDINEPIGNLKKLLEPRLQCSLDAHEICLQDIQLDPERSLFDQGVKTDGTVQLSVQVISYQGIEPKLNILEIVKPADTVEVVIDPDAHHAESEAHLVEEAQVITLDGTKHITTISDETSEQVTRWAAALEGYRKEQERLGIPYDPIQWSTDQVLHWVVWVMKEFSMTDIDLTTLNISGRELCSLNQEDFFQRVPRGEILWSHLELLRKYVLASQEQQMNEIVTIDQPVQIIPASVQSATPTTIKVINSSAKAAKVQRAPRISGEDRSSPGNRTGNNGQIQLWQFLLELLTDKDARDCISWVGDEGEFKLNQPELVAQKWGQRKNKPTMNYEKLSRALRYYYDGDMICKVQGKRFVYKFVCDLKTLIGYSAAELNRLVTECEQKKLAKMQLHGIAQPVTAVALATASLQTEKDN
# In short: as §1
# [4] = target: T4, ERG (Homo sapiens, UniProt P11308 1-479); conditions: protein: recombinant; tags: N-terminal GST; dsDNA, one strand shown
# T4 sequence: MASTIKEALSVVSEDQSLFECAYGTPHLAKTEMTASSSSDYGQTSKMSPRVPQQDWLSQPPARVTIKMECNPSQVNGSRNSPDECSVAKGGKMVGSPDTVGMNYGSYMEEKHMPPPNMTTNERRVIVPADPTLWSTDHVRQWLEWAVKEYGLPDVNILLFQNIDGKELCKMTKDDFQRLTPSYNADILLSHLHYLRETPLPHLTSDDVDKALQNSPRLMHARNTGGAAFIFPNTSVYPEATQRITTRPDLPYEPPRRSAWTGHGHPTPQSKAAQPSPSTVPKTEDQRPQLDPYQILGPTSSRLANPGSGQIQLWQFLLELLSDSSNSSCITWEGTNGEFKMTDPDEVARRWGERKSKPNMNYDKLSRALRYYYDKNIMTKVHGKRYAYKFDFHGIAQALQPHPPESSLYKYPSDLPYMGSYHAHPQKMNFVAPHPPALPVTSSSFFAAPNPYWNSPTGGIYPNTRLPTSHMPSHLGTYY
# In short: as §1
# [5] = target: ELF1 (Homo sapiens, UniProt P32519 1-619); conditions: protein: recombinant; tags: N-terminal GST; dsDNA, one strand shown
# In short: as §1
# [6] = target: T5, EHF (Homo sapiens, UniProt Q9NZC4 1-300); conditions: protein: recombinant; tags: N-terminal GST; dsDNA, one strand shown
# T5 sequence: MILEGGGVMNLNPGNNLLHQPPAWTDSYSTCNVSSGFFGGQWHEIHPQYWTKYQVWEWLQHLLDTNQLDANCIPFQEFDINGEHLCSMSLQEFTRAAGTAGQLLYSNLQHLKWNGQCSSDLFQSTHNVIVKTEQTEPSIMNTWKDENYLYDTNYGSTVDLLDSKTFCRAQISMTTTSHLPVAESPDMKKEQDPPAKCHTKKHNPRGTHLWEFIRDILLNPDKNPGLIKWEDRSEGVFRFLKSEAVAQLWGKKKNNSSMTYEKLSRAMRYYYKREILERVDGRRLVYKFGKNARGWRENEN
# In short: as §1
# [7] = target: SPI1 (Homo sapiens, UniProt P17947 1-270); conditions: protein: recombinant; tags: N-terminal GST; dsDNA, one strand shown
# In short: as §1
# [8] = target: SPIB (Homo sapiens, UniProt Q01892 1-262); conditions: protein: recombinant; tags: N-terminal GST; dsDNA, one strand shown
# In short: as §1
# [9] = target: T6, ELK3 (Homo sapiens, UniProt P41970 1-407); conditions: protein: recombinant; tags: N-terminal GST; dsDNA, one strand shown
# T6 sequence: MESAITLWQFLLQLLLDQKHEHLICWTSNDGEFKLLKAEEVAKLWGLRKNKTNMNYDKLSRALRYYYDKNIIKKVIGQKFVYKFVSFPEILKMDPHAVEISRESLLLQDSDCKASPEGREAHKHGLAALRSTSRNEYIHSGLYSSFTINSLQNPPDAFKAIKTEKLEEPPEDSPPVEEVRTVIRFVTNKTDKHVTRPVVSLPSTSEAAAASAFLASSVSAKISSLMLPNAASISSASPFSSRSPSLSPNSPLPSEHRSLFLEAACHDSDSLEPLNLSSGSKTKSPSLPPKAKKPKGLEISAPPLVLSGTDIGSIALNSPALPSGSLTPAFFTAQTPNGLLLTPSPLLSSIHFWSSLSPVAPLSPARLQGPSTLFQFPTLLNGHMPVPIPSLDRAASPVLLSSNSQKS
# In short: as §1
# [10] = target: T7, FEV (Homo sapiens, UniProt Q99581 1-238); conditions: protein: recombinant; tags: N-terminal GST; dsDNA, one strand shown
# T7 sequence: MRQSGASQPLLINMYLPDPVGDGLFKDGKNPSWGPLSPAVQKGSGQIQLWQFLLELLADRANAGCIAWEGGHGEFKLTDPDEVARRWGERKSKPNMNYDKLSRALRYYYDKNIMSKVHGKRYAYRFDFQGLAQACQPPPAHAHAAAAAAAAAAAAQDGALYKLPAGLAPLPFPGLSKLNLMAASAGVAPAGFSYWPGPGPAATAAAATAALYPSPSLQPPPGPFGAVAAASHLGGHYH
# In short: as §1
# [11] = target: ETV5 (Homo sapiens, UniProt P41161 1-510); conditions: protein: recombinant; tags: N-terminal GST; dsDNA, one strand shown
# In short: as §1
# [12] = target: HSF1 (Homo sapiens, UniProt Q00613 1-529); conditions: protein: recombinant; tags: N-terminal GST; chain copies: 3; dsDNA, one strand shown
# In short: as §1
# [13] = target: T8, SPIC (Homo sapiens, UniProt Q8N5J4 1-248); conditions: protein: recombinant; tags: N-terminal GST; dsDNA, one strand shown
# T8 sequence: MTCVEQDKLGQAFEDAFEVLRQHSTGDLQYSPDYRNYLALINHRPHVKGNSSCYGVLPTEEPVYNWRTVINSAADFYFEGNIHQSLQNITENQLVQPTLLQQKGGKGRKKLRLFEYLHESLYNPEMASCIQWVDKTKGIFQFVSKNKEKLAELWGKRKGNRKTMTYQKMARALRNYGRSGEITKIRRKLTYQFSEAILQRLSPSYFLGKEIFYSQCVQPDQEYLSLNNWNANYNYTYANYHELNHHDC
# In short: as §1
# [14] = target: ELF4 (Homo sapiens, UniProt Q99607 1-663); conditions: protein: recombinant; tags: N-terminal GST; dsDNA, one strand shown
# In short: as §1
# [15] = target: T9, ELK4 (Homo sapiens, UniProt P28324-2 1-405); conditions: protein: recombinant; tags: N-terminal GST; dsDNA, one strand shown
# T9 sequence: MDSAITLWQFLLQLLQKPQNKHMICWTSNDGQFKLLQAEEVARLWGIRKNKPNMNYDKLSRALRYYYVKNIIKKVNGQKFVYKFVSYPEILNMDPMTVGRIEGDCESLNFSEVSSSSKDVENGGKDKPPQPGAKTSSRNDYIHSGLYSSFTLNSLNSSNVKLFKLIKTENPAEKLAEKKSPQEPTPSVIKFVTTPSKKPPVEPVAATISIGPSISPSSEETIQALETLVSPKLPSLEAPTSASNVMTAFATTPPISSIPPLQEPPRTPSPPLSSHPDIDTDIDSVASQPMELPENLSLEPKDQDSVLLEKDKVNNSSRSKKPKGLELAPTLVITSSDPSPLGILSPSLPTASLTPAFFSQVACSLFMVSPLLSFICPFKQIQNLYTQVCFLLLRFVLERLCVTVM
# In short: as §1
# [16] = target: T10, ETV2 (Homo sapiens, UniProt O00321 1-342); conditions: protein: recombinant; tags: N-terminal GST; dsDNA, one strand shown
# T10 sequence: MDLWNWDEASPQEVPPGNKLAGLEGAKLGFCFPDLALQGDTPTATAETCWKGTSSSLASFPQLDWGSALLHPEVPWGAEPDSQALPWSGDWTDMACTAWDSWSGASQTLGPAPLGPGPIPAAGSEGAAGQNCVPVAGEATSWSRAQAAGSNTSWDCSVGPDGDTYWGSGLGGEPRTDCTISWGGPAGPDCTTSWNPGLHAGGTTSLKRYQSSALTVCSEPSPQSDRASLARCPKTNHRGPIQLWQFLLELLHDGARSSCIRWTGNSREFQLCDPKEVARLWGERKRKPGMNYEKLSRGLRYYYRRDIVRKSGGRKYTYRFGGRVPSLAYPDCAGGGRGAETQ
# In short: as §1
# [17] = target: T11, ELF3 (Homo sapiens, UniProt P78545 1-371); conditions: protein: recombinant; tags: N-terminal GST; dsDNA, one strand shown
# T11 sequence: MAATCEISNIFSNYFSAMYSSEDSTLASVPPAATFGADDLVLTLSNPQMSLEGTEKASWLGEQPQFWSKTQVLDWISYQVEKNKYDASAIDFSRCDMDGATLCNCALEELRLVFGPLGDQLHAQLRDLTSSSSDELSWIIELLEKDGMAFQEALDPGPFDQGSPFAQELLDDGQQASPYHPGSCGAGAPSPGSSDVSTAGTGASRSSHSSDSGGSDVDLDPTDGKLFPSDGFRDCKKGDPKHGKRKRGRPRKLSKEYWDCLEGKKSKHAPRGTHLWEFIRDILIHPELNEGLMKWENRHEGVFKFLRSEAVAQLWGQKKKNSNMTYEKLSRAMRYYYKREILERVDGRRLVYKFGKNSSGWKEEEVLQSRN
# In short: as §1
# [18] = target: CRX (Homo sapiens, UniProt O43186 1-299); conditions: protein: recombinant; tags: N-terminal GST; dsDNA, one strand shown
# In short: as §1
# [19] = target: ETV1 (Homo sapiens, UniProt P50549 1-477); conditions: protein: recombinant; tags: N-terminal GST; dsDNA, one strand shown
# In short: as §1
# Sequence of ETV1 (P50549 whole entry): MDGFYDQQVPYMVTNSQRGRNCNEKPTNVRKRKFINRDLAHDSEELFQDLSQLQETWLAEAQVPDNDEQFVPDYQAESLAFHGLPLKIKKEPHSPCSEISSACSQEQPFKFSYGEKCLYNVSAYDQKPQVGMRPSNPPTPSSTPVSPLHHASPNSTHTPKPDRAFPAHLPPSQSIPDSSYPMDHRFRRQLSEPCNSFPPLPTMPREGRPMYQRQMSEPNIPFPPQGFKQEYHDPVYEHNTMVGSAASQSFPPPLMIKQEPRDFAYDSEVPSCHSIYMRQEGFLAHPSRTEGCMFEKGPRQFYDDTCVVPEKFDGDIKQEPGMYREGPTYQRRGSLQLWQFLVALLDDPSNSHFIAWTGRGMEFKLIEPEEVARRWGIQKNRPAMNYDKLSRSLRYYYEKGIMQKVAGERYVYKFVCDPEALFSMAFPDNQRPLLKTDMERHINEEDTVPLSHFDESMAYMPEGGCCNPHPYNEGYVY
# Sequence of ETV5 (P41161 whole entry): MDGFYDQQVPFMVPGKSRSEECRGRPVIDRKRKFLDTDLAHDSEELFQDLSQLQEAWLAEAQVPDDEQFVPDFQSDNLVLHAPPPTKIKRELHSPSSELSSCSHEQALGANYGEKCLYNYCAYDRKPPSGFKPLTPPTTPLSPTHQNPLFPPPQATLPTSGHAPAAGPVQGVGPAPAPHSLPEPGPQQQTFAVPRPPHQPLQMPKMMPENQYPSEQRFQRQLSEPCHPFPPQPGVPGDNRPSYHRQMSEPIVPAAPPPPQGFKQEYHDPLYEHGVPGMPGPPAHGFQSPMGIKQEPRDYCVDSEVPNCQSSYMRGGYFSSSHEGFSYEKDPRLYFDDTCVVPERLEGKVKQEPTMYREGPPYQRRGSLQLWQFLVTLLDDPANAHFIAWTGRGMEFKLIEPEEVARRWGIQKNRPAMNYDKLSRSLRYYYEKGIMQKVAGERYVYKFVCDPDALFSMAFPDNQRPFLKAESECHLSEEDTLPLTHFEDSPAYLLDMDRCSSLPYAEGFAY
# Sequence of HSF1 (Q00613 whole entry): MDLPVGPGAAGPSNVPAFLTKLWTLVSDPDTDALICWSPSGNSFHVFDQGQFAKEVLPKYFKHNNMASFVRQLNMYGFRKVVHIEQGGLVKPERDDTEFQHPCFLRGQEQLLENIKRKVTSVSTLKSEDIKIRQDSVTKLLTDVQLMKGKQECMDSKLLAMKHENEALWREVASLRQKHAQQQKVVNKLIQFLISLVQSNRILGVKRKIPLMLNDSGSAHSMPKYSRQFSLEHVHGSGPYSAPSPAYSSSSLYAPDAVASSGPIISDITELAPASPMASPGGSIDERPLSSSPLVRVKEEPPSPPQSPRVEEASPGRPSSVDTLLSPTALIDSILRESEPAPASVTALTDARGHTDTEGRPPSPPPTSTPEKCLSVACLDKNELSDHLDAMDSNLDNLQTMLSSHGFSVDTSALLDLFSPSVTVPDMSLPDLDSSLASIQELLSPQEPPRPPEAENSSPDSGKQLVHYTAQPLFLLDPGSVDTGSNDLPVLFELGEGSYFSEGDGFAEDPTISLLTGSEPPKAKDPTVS
# Sequence of ELF1 (P32519 whole entry): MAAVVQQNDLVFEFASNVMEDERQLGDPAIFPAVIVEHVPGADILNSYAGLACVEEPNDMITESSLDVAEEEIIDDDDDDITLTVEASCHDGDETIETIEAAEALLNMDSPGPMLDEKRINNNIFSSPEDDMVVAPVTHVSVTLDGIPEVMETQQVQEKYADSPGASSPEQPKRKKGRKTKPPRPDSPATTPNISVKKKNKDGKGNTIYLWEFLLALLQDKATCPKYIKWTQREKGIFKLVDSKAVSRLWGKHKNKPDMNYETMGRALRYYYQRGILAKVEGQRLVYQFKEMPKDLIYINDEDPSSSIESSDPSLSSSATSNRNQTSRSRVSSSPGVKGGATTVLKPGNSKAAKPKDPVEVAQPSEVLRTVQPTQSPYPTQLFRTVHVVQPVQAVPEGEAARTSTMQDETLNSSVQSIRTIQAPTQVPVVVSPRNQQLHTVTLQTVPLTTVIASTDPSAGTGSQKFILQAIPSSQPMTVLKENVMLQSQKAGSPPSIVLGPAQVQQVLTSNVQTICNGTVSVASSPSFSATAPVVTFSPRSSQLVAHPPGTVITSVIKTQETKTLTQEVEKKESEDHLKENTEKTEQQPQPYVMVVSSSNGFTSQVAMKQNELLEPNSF
# Sequence of ELF4 (Q99607 whole entry): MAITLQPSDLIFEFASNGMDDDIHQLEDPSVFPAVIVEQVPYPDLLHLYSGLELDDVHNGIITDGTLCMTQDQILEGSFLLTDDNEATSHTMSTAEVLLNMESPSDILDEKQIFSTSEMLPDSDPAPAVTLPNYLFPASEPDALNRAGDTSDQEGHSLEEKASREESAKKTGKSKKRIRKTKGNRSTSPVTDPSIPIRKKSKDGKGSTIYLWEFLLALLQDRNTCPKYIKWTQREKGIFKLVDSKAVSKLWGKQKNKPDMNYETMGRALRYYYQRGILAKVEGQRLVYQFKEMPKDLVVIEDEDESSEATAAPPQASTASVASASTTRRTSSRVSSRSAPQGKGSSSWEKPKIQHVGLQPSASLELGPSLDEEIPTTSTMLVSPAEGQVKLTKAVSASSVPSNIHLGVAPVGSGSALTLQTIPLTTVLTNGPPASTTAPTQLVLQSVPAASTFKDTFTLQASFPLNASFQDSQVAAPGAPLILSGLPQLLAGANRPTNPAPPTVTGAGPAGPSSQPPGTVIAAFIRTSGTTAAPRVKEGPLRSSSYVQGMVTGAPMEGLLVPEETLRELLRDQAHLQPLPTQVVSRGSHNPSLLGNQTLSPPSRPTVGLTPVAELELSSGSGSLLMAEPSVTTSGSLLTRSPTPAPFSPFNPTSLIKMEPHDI
# Sequence of CRX (O43186 whole entry): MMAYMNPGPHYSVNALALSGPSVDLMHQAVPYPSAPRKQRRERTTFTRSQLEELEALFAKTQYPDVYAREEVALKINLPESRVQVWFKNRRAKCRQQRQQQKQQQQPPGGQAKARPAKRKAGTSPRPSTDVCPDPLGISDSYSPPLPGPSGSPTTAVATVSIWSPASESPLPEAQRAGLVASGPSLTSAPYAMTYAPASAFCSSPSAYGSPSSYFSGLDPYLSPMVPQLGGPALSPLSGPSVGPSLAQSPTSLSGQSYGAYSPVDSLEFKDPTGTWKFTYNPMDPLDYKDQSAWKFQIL
# Sequence of SPIB (Q01892 whole entry): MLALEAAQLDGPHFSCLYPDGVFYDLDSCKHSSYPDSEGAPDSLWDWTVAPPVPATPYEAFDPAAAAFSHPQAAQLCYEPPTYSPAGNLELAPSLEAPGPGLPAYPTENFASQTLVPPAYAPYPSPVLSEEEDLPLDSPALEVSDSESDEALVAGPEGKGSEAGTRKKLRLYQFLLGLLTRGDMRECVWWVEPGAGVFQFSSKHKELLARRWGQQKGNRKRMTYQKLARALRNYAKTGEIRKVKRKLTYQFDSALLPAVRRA
sequence,measurement,setting,value
TCTCCC,binding signal,[1],"1.66 fold enrichment (6-mer frequency, TF over GST control)"
same,binding signal,[2],"1.68 fold enrichment (6-mer frequency, TF over GST control)"
same,binding signal,[3],"1.74 fold enrichment (6-mer frequency, TF over GST control)"
same,binding signal,[4],"1.54 fold enrichment (6-mer frequency, TF over GST control)"
same,binding signal,[5],"1.63 fold enrichment (6-mer frequency, TF over GST control)"
same,binding signal,[6],"1.73 fold enrichment (6-mer frequency, TF over GST control)"
same,binding signal,[7],"1.47 fold enrichment (6-mer frequency, TF over GST control)"
same,binding signal,[8],"1.71 fold enrichment (6-mer frequency, TF over GST control)"
same,binding signal,[9],"1.75 fold enrichment (6-mer frequency, TF over GST control)"
same,binding signal,[10],"1.7 fold enrichment (6-mer frequency, TF over GST control)"
same,binding signal,[11],"1.64 fold enrichment (6-mer frequency, TF over GST control)"
same,binding signal,[12],"1.65 fold enrichment (6-mer frequency, TF over GST control)"
same,binding signal,[13],"1.51 fold enrichment (6-mer frequency, TF over GST control)"
same,binding signal,[14],"1.78 fold enrichment (6-mer frequency, TF over GST control)"
same,binding signal,[15],"1.63 fold enrichment (6-mer frequency, TF over GST control)"
same,binding signal,[16],"1.54 fold enrichment (6-mer frequency, TF over GST control)"
same,binding signal,[17],"1.78 fold enrichment (6-mer frequency, TF over GST control)"
same,binding signal,[18],"1.7 fold enrichment (6-mer frequency, TF over GST control)"
same,binding signal,[19],"1.78 fold enrichment (6-mer frequency, TF over GST control)"
